Measured values published in the supplement of paper PMC6555819.

What was measured:
Assay in all cases: PBM binding z-score (relative to random genomic background probes); higher = stronger binding; sequences stand for … in GC…GCGATTGACAGCGTAGAATGAAGG
[1] = test system: FXR:RXRa (NR concentration 270 nM, RXRa partner concentration 90 nM)
How it was run: (§1)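 Custom Agilent 4×180K protein-binding microarrays carried double-stranded probes. Their 34-nt variable regions held direct-repeat seeds, single-nucleotide variants, half-site ablations and random human genomic background sequences. Arrays were incubated 1 h with ligand-free nuclear receptor dimers in PBS pH 7.4, 2% milk, 0.02% Triton X-100, 1 mM DTT, 0.2 mg/mL BSA and 0.4 mg/ml salmon testes DNA. Antibodies against each partner (one per run) detected binding, and scanned fluorescence was regression-normalized. Binding z-scores use random background probes as reference.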

[2] = test system: LXRa:RXRa (NR concentration 270 nM, RXRa partner concentration 90 nM)
How it was run: as §1

[3] = test system: LXRa homodimer (NR concentration 270 nM)
How it was run: as §1

[4] = test system: LXRb:RXRa (NR concentration 270 nM, RXRa partner concentration 90 nM)
How it was run: as §1

[5] = test system: LXRb homodimer (NR concentration 270 nM)
How it was run: as §1

[6] = test system: PPARa:RXRa (NR concentration 270 nM, RXRa partner concentration 90 nM)
How it was run: as §1

[7] = test system: PPARg:RXRa (NR concentration 180 nM, RXRa partner concentration 90 nM)
How it was run: as §1

[8] = test system: PPARg:RXRa 270nM:90nM, anti-RXR (NR concentration 270 nM, RXRa partner concentration 90 nM)
How it was run: as §1

[9] = test system: PPARg:RXRa 30nM:10nM, anti-RXR (NR concentration 30 nM, RXRa partner concentration 10 nM)
How it was run: as §1

[10] = test system: PPARg:RXRa 90nM:30nM, anti-RXR (NR concentration 90 nM, RXRa partner concentration 30 nM)
How it was run: as §1

[11] = test system: PPARg:RXRa DBDmut IVT, anti-RXR (DBD mutation: RXRa K156A/R161A, NR concentration 270 nM, RXRa partner concentration 90 nM)
How it was run: as §1

[12] = test system: PPARg:RXRa IVT, anti-PPARg (NR concentration 270 nM, RXRa partner concentration 90 nM)
How it was run: as §1

[13] = test system: PPARg DBDmut:RXRa IVT, anti-PPARg (DBD mutation: PPARg1 K132A/R137A, NR concentration 270 nM, RXRa partner concentration 90 nM)
How it was run: as §1

[14] = test system: PPARg DBDmut IVT, anti-PPARg (DBD mutation: PPARg1 K132A/R137A, NR concentration 270 nM)
How it was run: as §1

[15] = test system: PPARg homodimer (NR concentration 180 nM)
How it was run: as §1

[16] = test system: PXR:RXRa (NR concentration 270 nM, RXRa partner concentration 90 nM)
How it was run: as §1

[17] = test system: PXR homodimer (NR concentration 270 nM)
How it was run: as §1

[18] = test system: RARa:RXR (NR concentration 270 nM, RXRa partner concentration 90 nM)
How it was run: as §1

[19] = test system: RARa homodimer (NR concentration 270 nM)
How it was run: as §1

[20] = test system: RARb:RXRa (NR concentration 270 nM, RXRa partner concentration 90 nM)
How it was run: as §1

| Sequence | PBM binding z-score [1] | PBM binding z-score [2] | PBM binding z-score [3] | PBM binding z-score [4] | PBM binding z-score [5] | PBM binding z-score [6] | PBM binding z-score [7] | PBM binding z-score [8] | PBM binding z-score [9] | PBM binding z-score [10] | PBM binding z-score [11] | PBM binding z-score [12] | PBM binding z-score [13] | PBM binding z-score [14] | PBM binding z-score [15] | PBM binding z-score [16] | PBM binding z-score [17] | PBM binding z-score [18] | PBM binding z-score [19] | PBM binding z-score [20] |
| --- | --- | --- | --- | --- | --- | --- | --- | --- | --- | --- | --- | --- | --- | --- | --- | --- | --- | --- | --- | --- |
| GCGACTGGGGCATCGGCAGGTTACCATAACTTAA | 0.0165 | -0.138 | -0.214 | 0.589 | -0.797 | 1.06 | 0.979 | 1.1 | -0.324 | 0.563 | 3.7 | 3.26 | -0.659 | -0.662 | 0.364 | 0.0639 | -0.275 | 0.387 | -0.205 | 0.954 |
| ACTAGCAGGCCAAGTTTGTGTCACTCAAACAAAG | -0.566 | -0.667 | -0.358 | -0.814 | -0.886 | -0.219 | -0.46 | -0.574 | -0.538 | -0.746 | 0.66 | 0.636 | -0.284 | -0.278 | -0.972 | -0.323 | -0.685 | -0.217 | -0.826 | 0.471 |
| ATATATAGGTTACATCCGGGTCATTCAGGCTATG | 3.03 | 5.06 | 2.32 | 3.45 | 1.23 | 4.67 | 6.17 | 5.45 | 2.59 | 4.8 | 7.41 | 7.26 | 3.67 | 2.9 | 2.67 | 4.12 | 2.95 | 4.05 | 1.77 | 2.51 |
| GTACCAAGGTGAGTAGGTCGTTGATGAGTAGGCG | 0.04 | 0.0147 | -0.31 | -0.286 | -0.924 | 1.17 | 0.822 | 0.888 | -0.11 | 0.35 | 1.77 | 2.68 | -0.145 | -1.14 | 0.691 | 0.089 | 0.0427 | 0.391 | 0.166 | 1.16 |
| ACTAGCAGGCCAAGTTTGGGTCTCTCAAACAAAG | -0.742 | -0.825 | -0.773 | -0.616 | -0.908 | -0.417 | -0.897 | -0.524 | -1.1 | -0.853 | 0.491 | 0.0697 | -1.53 | -0.788 | -1.17 | -0.733 | -0.734 | -0.606 | -1.44 | 0.382 |
| GCTATTAGTTGAAAGGGCGACCGAATGATTCTCG | -0.184 | 0.0609 | -0.118 | 0.0118 | -0.239 | 0.973 | 1.72 | 3.27 | 1.2 | 3.05 | 0.652 | -0.0504 | -0.223 | -0.65 | 0.251 | -0.1 | -0.523 | 0.097 | -0.0879 | 0.699 |
| GCTTACGGGTCAAAGGTTTTAGCATGAATAGAAT | 6.63 | 4.06 | 0.0126 | 4.17 | 0.372 | 5.95 | 9.13 | 7.88 | 6.54 | 8.43 | 4.96 | 5.14 | 1.91 | 1.07 | 3.2 | 4.06 | 0.129 | 5.58 | 0.298 | 3.98 |
| ACATACGGGTCAACGAGGTTATAGCACGCGTATA | 5.59 | 4.74 | 0.827 | 3.97 | 0.73 | 5.39 | 5.65 | 4.94 | 1.99 | 3.86 | 3.32 | 4.26 | 2.04 | 0.961 | 2.67 | 5.01 | 2.89 | 5.03 | 1.03 | 3.99 |
| TCGAGTAGGCTAGTCGGGGCATTCAGCCAACATA | -0.433 | -0.611 | -0.763 | -0.579 | -1.53 | -0.209 | -0.351 | 0.0773 | 0.911 | 0.101 | 0.821 | 0.0917 | -1.43 | -1.24 | -0.694 | -0.462 | -0.889 | -0.446 | -1.18 | -0.223 |
| TCTTGTAGATCAAGCAGGTTCAGAAAGCCTGAGT | 0.0146 | 0.179 | -0.177 | 0.301 | -0.777 | 0.691 | -0.504 | 1.16 | 2.45 | 1.72 | 1.67 | 0.23 | -0.203 | -0.258 | -0.265 | 1.42 | 0.458 | 0.45 | -0.397 | -0.164 |
| TAGCCTAGGTCCTGGGCCAGTATACCACGCGAAC | -0.638 | -1.08 | -0.796 | -0.85 | -1.45 | -0.439 | -0.0172 | -0.469 | -1.04 | -0.662 | -1.56 | -0.0166 | -0.0149 | -1.32 | -1.29 | -0.91 | -0.893 | -0.567 | -1.37 | -0.156 |
| ACTAGTTGGTCAGCTGAGGTCACGCACAATTCGG | 3.89 | 3.8 | 2.33 | 3.79 | 0.387 | 4.12 | 2.12 | 3.28 | 0.707 | 2.16 | 1.52 | 3.03 | 0.779 | -0.0173 | 2.43 | 5.57 | 1.08 | 4.84 | 0.816 | 4.04 |
| AGTCAAAGTTCAGGACGAGGTATCGTAAAGCACG | 3.59 | 3.83 | 1.22 | 1.59 | -0.0231 | 2.98 | 3.89 | 4.58 | 1.74 | 3.93 | -0.507 | 0.996 | 0.0216 | 0.419 | 1.39 | 2.32 | 1.4 | 2.06 | 0.462 | 4.09 |
| TCTTGTACATCAATAGAGGTTAAGAAAGTGCGCT | 0.725 | 3.49 | 0.473 | 1.79 | 0.532 | 1.82 | 0.201 | 1.72 | 3.01 | 2.08 | 1.8 | 1.66 | 1.53 | 1.13 | 0.454 | 2.94 | 0.485 | 1.98 | 0.123 | 1.08 |
| TCTAGCAGGCCAGAGTGTCACTCAAGAGGTACGG | -0.276 | -0.311 | -1.03 | -0.712 | -1.41 | 0.336 | 0.89 | 1.81 | 1.93 | 1.97 | 0.735 | 0.187 | -0.515 | -1.96 | -0.804 | -0.229 | -0.833 | 0.142 | -1.77 | 0.361 |
| TCTATTAGTTGATTAGGGCTACCGAAACAGCGGA | 0.263 | 0.345 | -0.0589 | 0.351 | 0.304 | 0.505 | 0.0193 | 2.26 | 3.84 | 2.98 | 1.71 | 0.487 | 0.367 | 0.888 | 1.29 | 0.181 | 0.128 | 0.22 | 0.748 | 0.309 |
| AGCATGAGGTTATTAAGATCAGGGAATTGCGGTC | 1.6 | 1.5 | 0.191 | 1.14 | -0.175 | 2.03 | 0.647 | 1.13 | 0.242 | 0.454 | 0.439 | 0.818 | 0.518 | -0.586 | 0.577 | 1.29 | 0.786 | 1.44 | 0.368 | 1.45 |
| ATCTCTAGCTAAAAGTTCAGTGAATCCCGAGGAT | 0.149 | 0.948 | 1.36 | 0.693 | 0.99 | 0.474 | 0.264 | 1.29 | 0.52 | 0.949 | -0.639 | -0.151 | 0.697 | 1.23 | 0.702 | 1.3 | 1.49 | 0.379 | 0.986 | 2.17 |
